According to PubChem BioAssay (Tox21):
Inconclusive results are not listed. Active and inactive are the calls of the source. Unless noted, calls follow the shape of the dose curve; as a rule, active = well fitted curve in the direction sought with a large enough effect in the repeat runs; inconclusive = weak or mixed curves; inactive = no such curve, though single readings can be large; an effect the other way counts as inactive or inconclusive.

Experiments:
[1] = qHTS assay to identify small molecule antagonists of the estrogen receptor alpha (ER-alpha) signaling pathway using the BG1 cell line in the presence of 0.1 nM 17-beta-estradiol - cell viability counter screen (AID 1259241); also: nearly all actives have a fitted effect of over 40% in size
How it was run: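 Estradiol-stimulated (0.1 nM) VM7Luc4E2 cells exposed to compounds 22 hr; viability measured by fluorescence of cleaved CellTiter-Fluor substrate after 30 min.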

[2] = qHTS assay to identify small molecule antagonists of the androgen receptor (AR) signaling pathway using the MDA cell line in the presence of 0.5 nM R1881 - cell viability counter screen (AID 1259242); also: nearly all actives have a fitted effect of over 45% in size
How it was run: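 MDA-kb2 cells (MMTV-luciferase, AR/GR responsive) were treated with compounds plus 0.5 nM R1881 (final) for 16 hr at 37C, 0% CO2. Viability was then read in the same wells as live-cell protease fluorescence (CellTiter-Fluor, 30 min).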

[3] = target: Androgen receptor (Homo sapiens) (UniProt P10275); assay: qHTS assay to identify small molecule antagonists of the androgen receptor (AR) signaling pathway using the MDA cell line in the presence of 0.5 nM R1881 (AID 1259243); also: nearly all actives have a fitted effect of over 50% in size
How it was run: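 MDA-kb2 cells (MMTV-luciferase, responsive to AR and GR) at 3,000/well, rested 5 h at 37C, 0% CO2, then given compounds plus 0.5 nM R1881 (final) for 16 hr. Luciferase read with ONE-Glo after 30 min at room temperature.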

[4] = target: Estrogen receptor (Homo sapiens) (UniProt P03372); assay: qHTS assay to identify small molecule antagonists of the estrogen receptor alpha (ER-alpha) signaling pathway using the BG1 cell line in the presence of 0.1 nM 17-beta-estradiol (AID 1259244); also: nearly all actives have a fitted effect of over 50% in size
How it was run: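 VM7Luc4E2 cells (endogenous full-length ER-alpha, 4×ERE-luciferase), kept 5 days in phenol red-free, charcoal-stripped FBS medium; 4,000 cells/well. Compounds added with 0.1 nM (final) 17beta-estradiol, 22 hr at 37C; luminescence read with ONE-Glo after 30 min.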

[5] = qHTS assay to identify small molecule HDAC inhibitors (AID 1259364); also: top concentration of the series differs between compounds; nearly all actives have a fitted effect of over 45% in size
How it was run: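 Wild-type HCT-116 cells, plated overnight at 37 C, exposed to compounds 2 hr at 37 C; luminogenic HDAC-Glo substrate then added 30 min at room temperature. Luminescence reports relative endogenous class I/II HDAC activity.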

[6] = qHTS assay to identify small molecule HDAC inhibitors - cell viability counter screen (AID 1259365); also: series mostly up to about 92 µM; nearly all actives have a fitted effect of over 50% in size
How it was run: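 After overnight seeding at 1,500 cells per well, wild-type HCT-116 cultures took up compounds in DMSO for 2hr at 37 C. Viable cell content came from luminescence with CellTiter-Glo.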

[7] = qHTS assay to identify small molecule agonists of the sonic hedgehog signaling (Shh) pathway - cell viability counter screen (AID 1259366); also: nearly all actives have a fitted effect of over 50% in size
How it was run: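 Same-well cytotoxicity read. Gli1-Luc reporter 3T3 cells; compounds 24hr, 37C/5% CO2; CellTiter-Fluor fluorescence.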

[8] = qHTS assay to identify small molecule antagonists of the sonic hedgehog signaling (Shh) pathway - cell viability counter screen (AID 1259367); also: nearly all actives have a fitted effect of over 55% in size
How it was run: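 Cells: 3T3 Gli1-Luc, 2,000/well, 4 hr pre-incubation. Compounds in DMSO, then conditioned medium. Incubation 24 hr, 37C, 5% CO2. CellTiter-Fluor at 23 hr, 1 hr, fluorescence.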

[9] = qHTS assay to identify small molecule agonists of the sonic hedgehog signaling (Shh) pathway (AID 1259368; calls by dose curve;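 also: NIH/3T3-derived 3T3Gli1-Luc cells carrying a stable Gli1-driven firefly luciferase reporter; series mostly up to about 92 µM; nearly all actives have a fitted effect of over 15% in size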)
How it was run: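 NIH/3T3-derived 3T3Gli1-Luc cells with stably integrated Gli1-driven firefly luciferase, 2,000 cells/well, compounds added after 4 hr. Incubated 24 hr at 37C, 5% CO2; luminescence read after 30 min with luciferase reagent at room temperature.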

[10] = qHTS assay to identify small molecule antagonists of the sonic hedgehog signaling (Shh) pathway (AID 1259369; calls by dose curve; also: nearly all actives have a fitted effect of over 45% in size)
How it was run: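 NIH/3T3-derived Gli1-Luc reporter cells plated 4 h, dosed with compound, then stimulated with conditioned medium for 24 h at 37 C. Firefly luciferase luminescence read after 30 min with detection reagent at room temperature.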

[11] = target: Estrogen receptor beta (Homo sapiens) (UniProt Q92731); assay: qHTS assay to identify small molecule agonists of the estrogen receptor beta (ER-beta) signaling pathway (AID 1259377; active = well fitted activation curve with a large enough effect in the signal ratio in the repeat runs, not every such curve was filed as active; the % refers to the signal ratio)
How it was run: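 Read-out: beta-lactamase FRET fluorescence. Cell line: ER-beta-UAS-bla HEK293T in 2% charcoal-stripped FBS. Exposure: 16 hr at 37C. Substrate step: 2 h at room temperature.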

[12] = target: Estrogen receptor beta (Homo sapiens) (UniProt Q92731); assay: qHTS assay to identify small molecule antagonists of the estrogen receptor beta (ER-beta) signaling pathway (AID 1259378; active = well fitted inhibition curve with a large enough effect in the signal ratio in the repeat runs, not every such curve was filed as active; the % refers to the signal ratio)
How it was run: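 Antagonist mode: compounds added to beta-lactamase reporter HEK293T ER-beta-UAS cells stimulated with E2 (1nM final), 16 hr at 37C. LiveBLAzer B/G FRET substrate, 2 hours room temperature, fluorescence read-out.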

[13] = qHTS assay to identify small molecule agonists of the androgen receptor (AR) signaling pathway in the presence of an antagonist - cell viability counter screen (AID 1259379);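 also: MDA-kb2 human breast cancer cells carrying an MMTV luciferase reporter; series mostly up to about 92 µM; nearly all actives have a fitted effect of over 25% in size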
How it was run: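 MDA-kb2 cells (MMTV-luciferase, AR/GR), 3,000/well, 5 h attachment, then 3.0 µM nilutamide (final) and compounds at 15 concentrations. Viability by CellTiter-Fluor fluorescence after 16 h at 37 °C, 0% CO2, in the reporter wells.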

[14] = target: Androgen receptor (Homo sapiens) (UniProt P10275); assay: qHTS assay to identify small molecule agonists of the androgen receptor (AR) signaling pathway in the presence of an antagonist (AID 1259381; calls by dose curve; also: nearly all actives have a fitted effect of over 15% in size)
How it was run: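 MDA-kb2 cells carrying MMTV-luciferase (AR/GR responsive), 3,000 cells/well, co-treated with 3.0 uM nilutamide final. Compounds at 15 concentrations, 16 hr at 37C without CO2. Luciferase luminescence read after 30 min with ONE-Glo.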

[15] = qHTS assay to identify small molecule antagonists of the estrogen receptor beta (ER-beta) signaling pathway - cell viability counter screen (AID 1259382);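 also: HEK293T cells carrying ER-beta-UAS-bla reporter stimulated with estradiol; series mostly up to about 92 µM; nearly all actives have a fitted effect of over 55% in size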
How it was run: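 ER-beta-UAS-bla HEK293T cells in 2% charcoal-stripped FBS medium, treated with compound plus 1 nM 17-beta-estradiol for 16 h at 37C. Viability read by CellTiter-Glo luminescence after 30 min at room temperature in the same wells.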

[16] = target: Estrogen receptor (Homo sapiens) (UniProt P03372); assay: qHTS assay to identify small molecule agonists of the estrogen receptor alpha (ER-alpha) signaling pathway in the presence of an antagonist (AID 1259383; calls by dose curve; also: top concentration of the series differs between compounds; nearly all actives have a fitted effect of over 15% in size)
How it was run: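 VM7Luc4E2 cells express endogenous full-length ER-alpha with an ERE-luciferase reporter and were hormone-deprived for 5 days. Compounds at 15 concentrations were added with 10.0nM ICI-182,780 for 22hr at 37C. Luminescence was read with ONE-Glo.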

[17] = qHTS assay to identify small molecule agonists or antagonists of the thyroid stimulating hormone receptor (TSHR) signaling pathway - wild type cell line counter screen (AID 1259384; calls by dose curve)
How it was run: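 Counter screen in untransfected Hek293: compounds (15-point titration, triplicate) plus phosphodiesterase inhibitor Ro20-1724 added after 18 h plating; 30 min RT. Intracellular cAMP via competitive d2/cryptate immunoassay, 1 h incubation.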

[18] = target: Thyrotropin receptor (Homo sapiens) (UniProt P16473); assay: qHTS assay to identify small molecule antagonists of the thyroid stimulating hormone receptor (TSHR) signaling pathway (AID 1259385; calls by dose curve; also: nearly all actives have a fitted effect of over 20% in size)
How it was run: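 Antagonist mode: compound-treated TSHR-expressing HEK293 cells were stimulated with 1.5 ng/mL TSH (final) in presence of Ro20-1724 for 30 min at RT. HTRF cAMP detection after 1 h; each compound tested at 15 concentrations, triplicate.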

[19] = qHTS assay to identify small molecule agonists of the estrogen receptor beta (ER-beta) signaling pathway - cell viability counter screen (AID 1259380); also: nearly all actives have a fitted effect of over 30% in size
How it was run: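 ER-beta-UAS-bla HEK293T cells in medium with 2% charcoal-stripped FBS, pre-incubated 6 hr, then treated 16 hr at 37C. Cytotoxicity read in the same wells by CellTiter-Glo luminescence after 30 min at room temperature.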

Measured: Potency

Sequence of Androgen receptor (Homo sapiens) (P10275 whole entry, looked up): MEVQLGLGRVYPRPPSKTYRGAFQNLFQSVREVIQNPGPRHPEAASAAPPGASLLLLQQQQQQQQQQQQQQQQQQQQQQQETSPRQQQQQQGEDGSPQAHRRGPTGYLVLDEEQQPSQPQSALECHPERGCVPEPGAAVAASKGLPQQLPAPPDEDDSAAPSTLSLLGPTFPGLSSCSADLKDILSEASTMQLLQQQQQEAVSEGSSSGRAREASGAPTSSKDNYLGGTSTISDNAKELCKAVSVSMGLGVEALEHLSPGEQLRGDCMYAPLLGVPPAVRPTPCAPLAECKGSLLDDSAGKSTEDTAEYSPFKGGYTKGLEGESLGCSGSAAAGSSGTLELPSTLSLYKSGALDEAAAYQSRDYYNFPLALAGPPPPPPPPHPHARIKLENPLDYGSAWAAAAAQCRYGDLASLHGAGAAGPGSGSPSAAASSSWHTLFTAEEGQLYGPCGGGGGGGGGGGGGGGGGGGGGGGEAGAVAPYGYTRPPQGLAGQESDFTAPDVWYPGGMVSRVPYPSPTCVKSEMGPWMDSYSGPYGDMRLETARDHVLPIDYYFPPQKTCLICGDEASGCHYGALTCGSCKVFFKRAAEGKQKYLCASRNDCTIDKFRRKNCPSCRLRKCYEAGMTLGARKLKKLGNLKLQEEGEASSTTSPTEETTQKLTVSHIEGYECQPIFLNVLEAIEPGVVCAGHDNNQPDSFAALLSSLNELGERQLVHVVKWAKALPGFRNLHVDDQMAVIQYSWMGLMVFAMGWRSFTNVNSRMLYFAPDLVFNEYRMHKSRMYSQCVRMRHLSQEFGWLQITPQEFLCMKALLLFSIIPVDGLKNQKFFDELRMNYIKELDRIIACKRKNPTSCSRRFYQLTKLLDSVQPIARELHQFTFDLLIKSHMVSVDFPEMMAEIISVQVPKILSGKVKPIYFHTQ
Sequence of Thyrotropin receptor (Homo sapiens) (P16473 whole entry, looked up): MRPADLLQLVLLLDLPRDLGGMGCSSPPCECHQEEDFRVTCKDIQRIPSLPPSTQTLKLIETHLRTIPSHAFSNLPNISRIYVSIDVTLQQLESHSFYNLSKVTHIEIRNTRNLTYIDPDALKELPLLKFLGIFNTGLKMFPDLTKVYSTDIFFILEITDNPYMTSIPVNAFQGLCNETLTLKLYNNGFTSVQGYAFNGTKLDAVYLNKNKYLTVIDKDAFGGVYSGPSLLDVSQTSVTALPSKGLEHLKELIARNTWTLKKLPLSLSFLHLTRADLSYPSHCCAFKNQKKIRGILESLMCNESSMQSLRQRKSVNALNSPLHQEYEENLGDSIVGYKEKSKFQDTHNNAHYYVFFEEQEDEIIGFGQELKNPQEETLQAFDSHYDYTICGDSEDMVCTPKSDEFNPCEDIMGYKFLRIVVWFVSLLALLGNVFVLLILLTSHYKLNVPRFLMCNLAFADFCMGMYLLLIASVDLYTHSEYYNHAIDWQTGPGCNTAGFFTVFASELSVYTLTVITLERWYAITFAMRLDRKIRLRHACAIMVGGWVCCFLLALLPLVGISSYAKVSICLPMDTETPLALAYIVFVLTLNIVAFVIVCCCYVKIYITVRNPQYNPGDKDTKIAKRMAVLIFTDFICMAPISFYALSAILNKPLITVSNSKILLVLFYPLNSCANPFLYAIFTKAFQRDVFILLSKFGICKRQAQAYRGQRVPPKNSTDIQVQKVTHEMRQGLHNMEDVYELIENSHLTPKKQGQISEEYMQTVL
Sequence of Estrogen receptor (Homo sapiens) (P03372 whole entry, looked up): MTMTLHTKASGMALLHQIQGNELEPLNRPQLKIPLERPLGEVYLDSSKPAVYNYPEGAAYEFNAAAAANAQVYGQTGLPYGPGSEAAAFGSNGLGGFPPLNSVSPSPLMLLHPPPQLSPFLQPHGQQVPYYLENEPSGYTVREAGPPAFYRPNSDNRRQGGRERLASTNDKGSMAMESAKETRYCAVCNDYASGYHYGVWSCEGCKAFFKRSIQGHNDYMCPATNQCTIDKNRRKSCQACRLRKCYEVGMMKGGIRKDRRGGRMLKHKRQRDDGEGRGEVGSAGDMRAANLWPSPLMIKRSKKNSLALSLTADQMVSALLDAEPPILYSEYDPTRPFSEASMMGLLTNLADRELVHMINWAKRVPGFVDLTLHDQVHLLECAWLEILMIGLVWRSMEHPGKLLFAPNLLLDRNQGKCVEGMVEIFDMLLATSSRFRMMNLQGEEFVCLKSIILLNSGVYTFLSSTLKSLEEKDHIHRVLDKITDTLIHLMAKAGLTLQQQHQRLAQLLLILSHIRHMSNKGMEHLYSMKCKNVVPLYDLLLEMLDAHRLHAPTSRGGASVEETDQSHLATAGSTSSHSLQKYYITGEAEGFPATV
Sequence of Estrogen receptor beta (Homo sapiens) (Q92731 whole entry, looked up): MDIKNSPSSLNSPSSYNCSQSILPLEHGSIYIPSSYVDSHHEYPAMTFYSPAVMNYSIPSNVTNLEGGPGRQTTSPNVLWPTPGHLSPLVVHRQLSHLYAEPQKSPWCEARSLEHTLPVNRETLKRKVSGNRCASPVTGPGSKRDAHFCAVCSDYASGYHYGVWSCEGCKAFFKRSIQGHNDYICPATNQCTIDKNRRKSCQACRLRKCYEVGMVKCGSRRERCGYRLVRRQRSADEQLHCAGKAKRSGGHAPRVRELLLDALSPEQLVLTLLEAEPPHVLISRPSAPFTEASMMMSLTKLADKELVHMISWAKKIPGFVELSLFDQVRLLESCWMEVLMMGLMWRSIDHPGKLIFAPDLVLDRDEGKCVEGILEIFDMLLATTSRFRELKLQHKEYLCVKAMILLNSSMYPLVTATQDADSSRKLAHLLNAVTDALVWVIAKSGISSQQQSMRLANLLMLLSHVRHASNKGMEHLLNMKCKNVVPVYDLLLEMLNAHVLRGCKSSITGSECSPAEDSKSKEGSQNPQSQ

Oc1cccc2[nH]ccc12
not listed: [19]
inactive: all other assays above

CC(=O)c1ccc[nH]1
inactive: all assays above

CC1CCC(C(C)CS)CC1S (centres undefined)
not listed: [4] | [16]
inactive: all other assays above
